# Assay outcomes (PubChem BioAssay)
# NTMT1 inhibitor: NTMT1 methyltransferase inhibition. Q9BV86. NTMT1 MTase-Glo SAH luminescence, purified enzyme. Potency, µM (highest dose often 114 µM), without a hit: top-dose activity change, negative = inhibition, actives largely listed as inhibitors. actives 2.5% (n = 59,000). AID 1645870;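 also: plate controls were DMSO vehicle for no effect and no enzyme for full effect; nearly all actives have a fitted effect of over 65% in size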
# Target sequence (Q9BV86 whole entry, looked up): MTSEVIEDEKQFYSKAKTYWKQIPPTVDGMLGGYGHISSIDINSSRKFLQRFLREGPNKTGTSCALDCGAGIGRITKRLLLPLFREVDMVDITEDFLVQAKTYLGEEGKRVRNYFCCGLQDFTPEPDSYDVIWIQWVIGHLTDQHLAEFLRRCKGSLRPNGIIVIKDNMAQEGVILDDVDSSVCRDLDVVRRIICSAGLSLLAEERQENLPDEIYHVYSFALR
# HTT-AS promoter: activates huntingtin-antisense promoter activity; HEK293 HTT-AS promoter firefly luciferase reporter, 24 h; response scale: percent change from vehicle, -100% = no light; Potency, µM (top dose mostly 57.5 µM), inactives show top-dose activity change, positive = activation, usual class: activators; actives 0.24% (n = 48,000); AID 1508624; also: nearly all actives have a fitted effect of over 55% in size
#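 Firefly luciferase signal from promoter-reporter HEK293 cells was scaled between vehicle (0%) and zero RLU (-100%). Compounds were tested at final concentrations of up to 57.5 uM over 24 h at 37 degrees C. PTC124 at 50 uM final served as control inhibitor.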
# HTT prom inh: inhibitors of huntingtin promoter activity | actives 0.93% (n = 48,000) | Potency, µM (highest dose often 57.5 µM), for inactives: top-dose activity change, negative = inhibition, hits mostly inhibitors | HEK293 HTT promoter firefly luciferase reporter, 24 h | AID 1508623; also: nearly all actives have a fitted effect of over 50% in size
#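 HEK293 Fluc reporter, 2,500 cells/well, 24 h pre-culture; cpds up to 57.5 uM final, 24 h 37 degrees C; Dual-Glo, 10 min RT; normalized vehicle = 0%, zero RLU = -100%.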
# Numbers without * were called inactive; u = inconclusive; x = no result given; ! = repeats disagree; [ ] = another dose, or the depositor's remark. Shown are actives, neighbours in structure and some others; about 2.4% of the full set was active somewhere. Calls follow the shape of the dose curve; as a rule, active = well fitted curve in the direction sought with a large enough effect; inconclusive = small, poorly fitted or top-dose-only effect, or another doubt; inactive = no such curve, though single readings can be large; an effect the other way counts as inactive or inconclusive. Potency is read from the fitted curve at half-maximal effect.
SMILES,NTMT1 inhibitor,HTT-AS promoter,HTT prom inh
COC1CC(O[C@H]2CC[C@@]3(C)C(=CC[C@]4(O)C3[C@H](O)[C@@H](O)[C@]3(C)[C@@H]([C@H](C)O)CC[C@@]34O)C2)OC(C)C1OC1CC(OC)C(OC2CC(OC)C(OC3OC(C)C(OC4OC(CO)C(O)C(O)C4O)C(OC)C3O)C(C)O2)C(C)O1 (stereo not given in full),9%[12.6 µM],x,x
C/C(=C(/OCCOc1ccc(Cl)cc1)c1ccc(Cl)cc1Cl)n1ccnc1,33%[57.5 µM],-28%,-17%
COc1ccc(S(=O)(=O)N(C(=O)c2ccncc2)c2ccc3oc(C)c(C(C)=O)c3c2)cc1,-2%,-51%,14µM*
O=C1Nc2ccc(C(=O)c3ccco3)cc2/C1=C/c1cc(Cl)c(O)c(Cl)c1,4µM*,x,x
COc1ccc(OC)c(-n2cnc3cc(C(=O)NC4CCCC4)ccc32)c1,4%,-11%,-14%
CCOC(=O)c1c(NC(=O)c2cc(Cl)ccc2Cl)sc2c1CCCC2,6%,-6%,-10%
O=C1NC(=Nc2ccccc2F)S/C1=C\c1ccc(C(=O)O)cc1,-19%[57.5 µM],x,x
Cc1ccc(NC(=O)c2cnn3c(C)cc(C)nc23)cc1,-1%,x,x
CC(C)c1ccccc1-c1ncc(N(C)C)c(NCc2ccc(-c3cccnc3)cc2)n1,13%[57.5 µM],x,x
COc1ccc(S(=O)(=O)N(CC(=O)Nc2ccccc2Br)Cc2ccccc2)cc1,u,-24%,u
COc1ccc(C)cc1-n1cnc2cc(C(=O)NC3CCCCCC3)ccc21,-18%,-23%,u
NC(=O)C[C@H](N)C(=O)Nc1ccc(Cl)cc1C(=O)c1ccc[nH]1,6%,x,x
COc1ccc(-c2nc(Nc3ccc(F)c(F)c3)c3ccccc3n2)cc1,-16%,x,x
COc1ccc(NC(=O)c2ccc(-c3nc(CSc4ccc(C)cc4)c(C)o3)cc2)cc1Cl,-3%,-8%,4.5µM*
CN1CCc2cccc3c2[C@H]1Cc1ccc(O)c(O)c1-3,22µM*,-2%,-3%
N#Cc1c(C(=O)c2cccs2)no[n+]1[O-],-1%,x,x
N#CC1=C2SCN(C3CCCCC3)CN2C(=O)CC1c1ccc(Br)cc1 (stereo not given),35µM*,-12%,-22%
C=CC(=O)Nc1cccc(Oc2nc(Nc3ccc(N4CCN(C)CC4)cc3)ncc2Cl)c1,u,-34%,-14%
O=C(O)c1ccc(O)c2ncc(N3CCCN(C4CCCC4)CC3)cc12,-1%,x,x
COc1ccc(-c2cc(=O)c3c(O)cc(O)cc3o2)cc1O,u,15%,2%
CN1CCN(c2cccc(Nc3nn4c(=O)c5ccc(N(C)C)cc5nc4s3)c2)CC1,50µM*,x,x
CC(NC(=O)c1ccc(Cn2c(=O)c3cccn3c3cccnc32)cc1)c1ccccc1 (stereo not given),u,-20%,-16%
Cc1nc2cc(-c3ccccc3)nn2c(C)c1CCC(=O)N1CCN(c2ccccc2)CC1,11%,-67%,2.5µM*
Cc1ccc([S+](=O)([O-])n2cc(Cc3ccc(-c4ccccc4)cc3)c3ccccc32)cc1,13%,x,x
CN(C)CCN(Cc1cccs1)c1ccccn1,9%[57.5 µM],-5%,9%
SMILES,NTMT1 inhibitor,HTT-AS promoter,HTT prom inh
COc1ccc(-c2cc3nc(C)c(CCC(=O)N4CCN(c5ccccc5)CC4)c(C)n3n2)c(OC)c1,-6%,-12%,-10%
CC1(c2ccccc2)CC(C)(C)N(C(=O)c2cccc(Cl)c2)c2ccccc21 (stereo not given),1%,-26%,u
O=C(COc1ccccc1)Nc1cccc(-c2cn3cccnc3n2)c1,1%,15%,-1%
c1nc(NCC2CCCO2)c2ccc(-c3ccc4c(c3)OCO4)cc2n1 (stereo not given),-19%[57.5 µM],x,x
O=C1CCCC2=C1C(c1cccc(F)c1)N=C(Nc1nc3ccccc3o1)N2 (stereo not given),10%,x,x
Cc1ccc(CNC(=O)c2cc3sccc3n2Cc2ccc(F)cc2)cc1,1%,-19%,-14%
COc1ccc(O)c(CNc2ccc(S(=O)(=O)Nc3nccs3)cc2)c1,2%,x,x
CCCCCCCCCCCCCCCCCC(=O)O,11%[57.5 µM],2%,15%
CCC1CN(C(=O)N2CCC(C(=O)N3CCN(c4cc(C)ccc4C)CC3)CC2)c2ccccc2O1 (stereo not given),10%,-53%,u
Cc1cc(C)c(NC(=O)CCN2CCCCC2)c(C)c1,-15%,0%,0%
CNC(=O)CN1CCC(Oc2cc3c(Nc4cccc(Cl)c4F)ncnc3cc2OC)CC1,35µM*,-26%,u
COC(=O)C1CCN(C(=O)c2ccc3c(c2)ncn3-c2cccc(C)c2)CC1,10%[57.5 µM],x,x
COc1cc(C(=O)NC2CCN(C)CC2)ccc1Nc1ncc2c(n1)N(C1CCCC1)CCC(=O)N2C(C)C,22µM*,-24%,-14%
COc1cccc(C2=C(C(C)=O)Sc3nncn3N2C(C)=O)c1,-2%,u,-18%
S=P(c1ccccc1)(c1ccccc1)c1c[n+](C/C=C/c2ccccc2)c2ccccn12,-7%,x,x
CC(C)c1ccc(Nc2c(-c3ccccn3)nc3ccccn23)cc1,13%,-67%,25µM*
O=C(Nc1nc2c(F)cccc2s1)c1ccc(S(=O)(=O)N2CCCc3ccccc32)cc1,-5%,-9%,1%
CCc1ccccc1NC(=O)c1ccc2[nH]c(C)c(C)c2c1,-2%,8.9µM*,54%
Cc1ccc(Cn2c(SCc3ccc(C(=O)N4CCCCCC4)cc3)nc3ccncc32)cc1,-5%,-46%,32µM*
C/C(=C/CO)CC[C@H]1[C@]2(C)C[C@H](O)CC(C)(C)[C@H]2CC[C@]1(C)O,5%[29.8 µM],x,x
CCC(C(C)O)n1ncn(-c2ccc(N3CCN(c4ccc(OCC5COC(Cn6cncn6)(c6ccc(F)cc6F)C5)cc4)CC3)cc2)c1=O (stereo not given),0%[57.5 µM],x,x
CC1(C)CC2C(O)C3=C(CC(C)(O)C2C1)C(=O)OC3O (stereo not given),8%[57.5 µM],x,x
Cc1cccc(NC(=O)c2c(C)cc(C)nc2SCC(=O)Nc2c(C)cc(C)cc2C)c1,-11%,-18%,-26%
C/C=C1\[C@H](O[C@@H]2O[C@H](CO)[C@@H](O)[C@H](O)[C@H]2O)OC=C(C(=O)OCCc2ccc(O)cc2)[C@H]1CC(=O)OCCc1ccc(O)cc1,9%[12.6 µM],x,x
COc1cc(CN(C(=O)COc2ccc(Br)cc2)c2ccccn2)cc(OC)c1OC,u,-34%,32µM*
SMILES,NTMT1 inhibitor,HTT-AS promoter,HTT prom inh
Cc1noc2ncnc(NCCc3ccccc3)c12,11%,-61%,14µM*
Cc1ccc(NS(=O)(=O)c2ccc3c(c2)[C@H]2C=CC[C@H]2[C@@H](c2ccc(F)cc2)N3)cc1C,16%,-30%,-35%
Cc1cccc(OCC(=O)Nc2ccc(-c3nc4cc(C)ccc4o3)c(O)c2)c1,12%,0.5µM*,110%
CC1=C(C(=O)Nc2nc3ccccc3s2)C2(CCCC2)N=C(Nc2nc3ccccc3o2)N1,2%[57.5 µM],x,x
CCOCOC[C@H](C[C@H](C)C(=O)NO)NC(=O)c1ccc(Oc2ccccc2)cc1,4%,x,x
C[C@H](Cc1ccc(O)c(O)c1)[C@@H](C)Cc1ccc(O)c(O)c1,7.9µM*,-49%,u
Cc1ccc(NC(=O)c2ccncc2NS(=O)(=O)c2ccc(C)cc2)cc1,-1%,x,x
